Activity calls are given as the source filed them. Calls follow the shape of the dose curve; as a rule, active = well fitted curve in the direction sought with a large enough effect in the repeat runs; inconclusive = weak or mixed curves; inactive = flat fitted curve, though single readings scatter.
Assay: qHTS assay to test for compound auto fluorescence at 590 nm (red) in HepG2 cells (AID 720674)
Settings: HepG2 autofluorescence, red 540/590 nm, 1 h; series mostly up to 91.3 µM
How it was run: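 Rose Bengal sodium served as the red fluorophore standard. HepG2 monolayers (overnight attachment, MEM with 10% FBS) were exposed to test compounds for 1 hr at 37 C and read at Ex 540/Em 590 nm.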
For `Nc1ccc(C(=O)OCCCOC(=O)c2ccc(N)cc2)cc1`, the outcome was “inactive”. For `CSc1ccc(Oc2ccc(S(N)(=O)=O)cc2CN(C)C)cc1C`, the outcome was “inactive”. With `NC(=O)N(O)[C@@H]1COc2cc(OCc3ccccc3)ccc21` the outcome was “inactive”. In the case of `N#C/C(=C1/SC[C@@H](c2ccc(Cl)cc2Cl)S1)n1ccnc1`, the outcome is reported as “inactive”. For `c1cc[c]([Bi]([c]2ccccc2)[c]2ccccc2)cc1`, the outcome was “inactive”. In the case of `CC(=O)OCC(=O)[C@@]12OC(C)(C)O[C@@H]1C[C@H]1[C@@H]3C[C@H](F)C4=CC(=O)C=C[C@]4(C)[C@@]3(F)[C@@H](O)C[C@@]12C`, the fluorescence, relative to Rose Bengal is reported as 0.821% [at 18.6 µM] (inactive). In the case of `CCCCCCOC(=O)CCCCCCCC(=O)OCCCCCC`, the outcome is reported as “inactive”. For `O=C(Nc1ccccc1)Nc1ccccc1`, the outcome was “inactive”. For `CC(N)CN` (centres undefined), the outcome was “inactive”. For `O=C(CCCN1CCN(c2ccc(F)cc2)CC1)NC1c2ccccc2CSc2ccccc21` (centres undefined), the outcome was “inactive”. For `CCc1cccc(N(C)C(N)=Nc2cccc3ccccc23)c1`, the outcome was “inactive”. In the case of `O=C(CCC1CCN(Cc2ccccc2)CC1)c1ccc2c(c1)NCCCC2`, the outcome is reported as “inactive”. For `COc1cc2ncnc(Nc3ccc(F)c(Cl)c3)c2cc1OCCCN1CCOCC1`, the outcome was “inactive”. For `CN(C)C(=O)Nc1ccc(Oc2ccc(Cl)cc2)cc1`, the outcome was “inactive”. With `CC(C)C(OC(=O)c1ccccc1)C(C)(C)COC(=O)c1ccccc1` (centres undefined) the outcome was “inactive”. With `Cc1nccn1-c1ccc(Sc2cccc(C3(C(N)=O)CCOCC3)c2)cc1` the outcome was “inactive”. For `CC1=C(/C=C/C(C)=C\C=C\C(C)=C\C(=O)O)C(C)(C)CCC1`, the outcome was “inactive”. In the case of `CCCCN(CCCC)C(=S)SSC(=S)N(CCCC)CCCC`, the outcome is reported as “inactive”. For `Cc1c(C(=O)NN2CCCCC2)nn(-c2ccc(Cl)cc2Cl)c1-c1ccc(Cl)cc1`, the outcome was “inactive”. In the case of `Brc1cc(-c2ccc(Br)c(Br)c2Br)cc(Br)c1Br`, the outcome is reported as “inactive”. In the case of `CC(=O)Oc1ccc2c(c1)CC[C@@H]1[C@@H]2CC[C@]2(C)[C@@H](O)CC[C@@H]12`, the outcome is reported as “inactive”. For `COC(OC)(C(=O)c1ccccc1)c1ccccc1`, the outcome was “inactive”. For `Cc1ccc(S(=O)(=O)NC2CCCCC2)cc1`, the outcome was “inactive”. For `CC1C2CC(CC2C2CCCC(O)C2)C1(C)C` (centres undefined), the outcome was “inactive”. In the case of `CC1=NN(c2ccc(C(=O)O)cc2)C(=O)C1`, the outcome is reported as “inactive”. With `CC[C@H](NC(=O)c1cc(F)ccc1NS(=O)(=O)c1cccc2cccnc12)c1ccccc1` the outcome was “inactive”. For `COCc1c(C(C)C)nc(C(C)C)c(/C=C/[C@@H](O)C[C@@H](O)CC(=O)O)c1-c1ccc(F)cc1`, the outcome was “inactive”. In the case of `CC(C)c1nnc2ccc(-c3ocnc3-c3cc(F)ccc3F)cn12`, the outcome is reported as “inactive”. With `COc1cc2c(N3CCN(C(=O)Nc4ccc(OC(C)C)cc4)CC3)ncnc2cc1OCCCN1CCCCC1` the outcome was “inactive”. For `CCCc1c(OCCCOc2ccc(OCC(=O)O)cc2)ccc(C(C)=O)c1O`, the outcome was “inactive”. In the case of `CC(Cl)C(Cl)Cl` (centres undefined), the outcome is reported as “inactive”. For `Nc1ccc(Cl)cc1[N+](=O)[O-]`, the outcome was “inactive”. For `NC(=O)Cn1c(=O)cc(CCN2CCN(c3nccc4sccc34)CC2)c2ccc(F)cc21`, the outcome was “inactive”. For `CCCC1C(CC)=CC(CC)=CN1c1ccccc1` (centres undefined), the outcome was “inactive”. With `CC(C)(O)c1ccccc1CC[C@@H](SCC1(CC(=O)O)CC1)c1cccc(/C=C/c2ccc3ccc(Cl)cc3n2)c1` the outcome was “inactive”. In the case of `CC(C)CCCCCOC(=O)CCCCC(=O)OCCCCCC(C)C`, the outcome is reported as “inactive”. With `CC(=O)[C@H]1CC[C@H]2[C@@H]3C=CC4=CC(=O)CC[C@@]4(C)[C@@H]3CC[C@]12C` the fluorescence, relative to Rose Bengal was -0.279% [at 18.6 µM] (inactive). With `COCCOC` the outcome was “inactive”.

Assay: qHTS assay to test for compound auto fluorescence at 535 nm (green) in HepG2 cells (AID 720675)
Settings: green autofluorescence 485/535 nm, 1 h; series mostly up to 91.3 µM
In the case of `Nc1ccc(C(=O)OCCCOC(=O)c2ccc(N)cc2)cc1`, the outcome is reported as “inactive”. For `CSc1ccc(Oc2ccc(S(N)(=O)=O)cc2CN(C)C)cc1C`, the outcome was “inactive”. For `N#C/C(=C1/SC[C@@H](c2ccc(Cl)cc2Cl)S1)n1ccnc1`, the outcome was “inactive”. For `c1cc[c]([Bi]([c]2ccccc2)[c]2ccccc2)cc1`, the outcome was “inactive”. In the case of `O=C(CCCN1CCN(c2ccc(F)cc2)CC1)NC1c2ccccc2CSc2ccccc21` (centres undefined), the outcome is reported as “inactive”. For `CCc1cccc(N(C)C(N)=Nc2cccc3ccccc23)c1`, the outcome was “inactive”. In the case of `COc1cc2ncnc(Nc3ccc(F)c(Cl)c3)c2cc1OCCCN1CCOCC1`, the outcome is reported as “inactive”. With `CN(C)C(=O)Nc1ccc(Oc2ccc(Cl)cc2)cc1` the outcome was “inactive”. With `CC(C)C(OC(=O)c1ccccc1)C(C)(C)COC(=O)c1ccccc1` (centres undefined) the outcome was “inactive”. For `Cc1nccn1-c1ccc(Sc2cccc(C3(C(N)=O)CCOCC3)c2)cc1`, the outcome was “inactive”. With `CCCCN(CCCC)C(=S)SSC(=S)N(CCCC)CCCC` the outcome was “inactive”. For `Cc1c(C(=O)NN2CCCCC2)nn(-c2ccc(Cl)cc2Cl)c1-c1ccc(Cl)cc1`, the outcome was “inactive”. In the case of `Cc1ccc(S(=O)(=O)NC2CCCCC2)cc1`, the outcome is reported as “inactive”. With `CC1C2CC(CC2C2CCCC(O)C2)C1(C)C` (centres undefined) the outcome was “inactive”. With `CC1=NN(c2ccc(C(=O)O)cc2)C(=O)C1` the outcome was “inactive”. For `CC[C@H](NC(=O)c1cc(F)ccc1NS(=O)(=O)c1cccc2cccnc12)c1ccccc1`, the outcome was “inactive”. In the case of `CC(C)c1nnc2ccc(-c3ocnc3-c3cc(F)ccc3F)cn12`, the outcome is reported as “inactive”. For `COc1cc2c(N3CCN(C(=O)Nc4ccc(OC(C)C)cc4)CC3)ncnc2cc1OCCCN1CCCCC1`, the outcome was “inactive”. In the case of `CCCc1c(OCCCOc2ccc(OCC(=O)O)cc2)ccc(C(C)=O)c1O`, the outcome is reported as “inactive”. In the case of `CC(Cl)C(Cl)Cl` (centres undefined), the outcome is reported as “inactive”. With `Nc1ccc(Cl)cc1[N+](=O)[O-]` the outcome was “inactive”. For `NC(=O)Cn1c(=O)cc(CCN2CCN(c3nccc4sccc34)CC2)c2ccc(F)cc21`, the outcome was “inactive”. With `CCCC1C(CC)=CC(CC)=CN1c1ccccc1` (centres undefined) the outcome was “inactive”. In the case of `CC(C)CCCCCOC(=O)CCCCC(=O)OCCCCCC(C)C`, the outcome is reported as “inactive”. For `CC(=O)[C@H]1CC[C@H]2[C@@H]3C=CC4=CC(=O)CC[C@@]4(C)[C@@H]3CC[C@]12C`, the fluorescence, % of fluorescein control was -0.0643% [at 18.6 µM] (inactive). For `COCCOC`, the outcome was “inactive”.
% is scaled to controls: 0 for no effect and ±100 for the full control effect.
